Pf growth 48h: Primary qHTS for delayed death inhibitors of the malarial parasite plastid, 48 hour incubation | P. falciparum luciferase growth in erythrocytes, 48 h | Potency, µM (top dose mostly 28.7 µM), without a hit: at the top dose activity change, negative = inhibition, usual class: inhibitors | 5.9% of 310,000 active | AID 504832, 2011; further: potency means the concentration at half of the fitted maximal effect; on the % scale 0 is the no-effect control and ±100 the full control effect
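Here the parasites carry a stable luciferase gene and grow inside erythrocytes in Albumax-based RPMI medium with compound for one erythrocytic cycle. Activity is scored as loss of luminescent signal.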
AMA1-RON2 inh: qHTS for Inhibitors of AMA1-RON; Towards Development of Antimalarial Drug Lead: Primary Screen. AlphaScreen AMA1-biotinylated RON2 peptide binding. Potency, µM (doses to about 58.2 µM), inactives show at the top dose activity change, negative = inhibition, usual class: inhibitors. 0.2% of 360,000 active. Plasmodium falciparum AMA1 (3D7) - RON2 peptide interaction;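 further: potency means the concentration at half of the fitted maximal effect; 0% = vehicle wells and -100% = peptide control; nearly all actives have a fitted effect of over 45% in size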
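AMA1 (3D7) with his tag at 25 nM final met compounds first, then biotinylated RON2 peptide at 25 nM; detection used donor plus acceptor beads, 10 µg/mL apiece, read by AlphaScreen after 30 min at room temperature.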
Cycloheximide cs: Cycloheximide Counterscreen for Small Molecule Inhibitors of Shiga Toxin; max response, %; 12% of 300,000 active; cell reporter, cycloheximide protein synthesis inhibition counterscreen; in the data active means max response mostly above about 13%, no sharp cut-off; inactive means mostly below about 14%; further: read at 38.3 µM for the half of the compounds with a filed dose; 0% is about no effect
HCV inh: qHTS Assay for Inhibitors of Hepatitis C Virus (HCV). Huh7.5.1 HCVcc-Cre infection, luciferase reporter, 44 h. Potency, µM (top dose mostly 41.8 µM), inactives show at the highest dose activity change, negative = inhibition, actives largely listed as inhibitors. 3.4% of 340,000 active; further: potency means the concentration at half of the fitted maximal effect; on the % scale 0 is the no-effect control and ±100 the full control effect
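Luciferase read-out (15 sec integration) after a 15 min room-temperature substrate step quantifies HCVcc-Cre infection. Cells, 1,000 per well, had compound added 4 h post-plating, then virus at ~0.5 moi, and were cultured 44 h.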
Pf growth 96h: Primary qHTS for delayed death inhibitors of the malarial parasite plastid, 96 hour incubation; P. falciparum luciferase reporter growth, 96 h; Potency, µM (highest dose often 28.7 µM), without a hit: at the top dose activity change, negative = inhibition, most hits filed as inhibitors; 6.9% of 320,000 active; further: potency means the concentration at half of the fitted maximal effect; on the % scale 0 is the no-effect control and ±100 the full control effect
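Parasite growth measured via integrated firefly luciferase reporter in P. falciparum. Infected erythrocytes at 2% hematocrit, 0.05% parasitemia final were treated 96 hours at 37 C under 5% CO2, and luminescence was read.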
Shiga toxin inh: A qHTS for Small Molecule Inhibitors of Shiga Toxin; Vero cells, Shiga toxin protein synthesis inhibition reporter; inhibition, % at 38.7 µM; 9.2% of 290,000 active; AID 2315, 2010; in the data active means inhibition mostly above about 28%, no sharp cut-off; inactive means mostly below about 43%; further: 0% is about no effect
* hit, by the source's call; ? = inconclusive; · = no result shown; [ ] = remark or other dose. An excerpt weighted towards active compounds, which were near 21% of everything screened. Unless noted, the call rests on the fitted dose curve; in most records, active means well fitted curve in the direction sought with a large enough effect; inconclusive means small, poorly fitted or top-dose-only effect, or another doubt; inactive means no such curve, though single readings can be large; an effect the other way counts as inactive or inconclusive.

SMILES | Pf growth 48h | AMA1-RON2 inh | Cycloheximide cs | HCV inh | Pf growth 96h | Shiga toxin inh
Cc1ccc(C)n1NC(=O)c1ccccc1O | ? | 31% | 3 | 0% | 9.3µM* | 36
O=C(NC1=NCCS1)c1cccc2ccccc12 | 81% | 1% | 26* | 14% | 165% | 41
Cc1ccc(O)c(C=Nc2cc(C)ccc2O)c1 | ? | 16% | 15* | -5% | ? | 67
OCC1OC(Nc2ccccc2C=NO)C(O)C1O (configuration not stated) | · | 19% | · | · | · | ·
O=C(OCc1ccc(F)cc1)c1ccc2c(c1)-c1ccccc1C2=O | -5% | -6% | 2 | -29% | 103% | -9
Cc1ccc2cc(CN(Cc3cccs3)Cc3nnnn3C(C)(C)C)c3nnnn3c2c1 | -20% | · | -2 | 5% | 8%[5.75 µM] | -17
Cc1ccc(C(=O)N/N=C\c2ccccn2)cn1 | 4% | 68% | 40* | 30% | 12% | 63*
COc1ccc(CN2CCN(C(=O)c3ccc(S(=O)(=O)NCc4ccco4)cc3)CC2)cc1F | ? | -21% | · | ? | -29% | ·
CC(C)(C)C(=O)Nc1cccc(S(=O)(=O)NC2=NCCC2)c1 | -5% | -5% | · | ? | 15% | ·
O=C(NCc1ccc2c(c1)OCO2)c1cc(-c2ccccc2)c(N2CCOCC2)s1 | -17% | -9% | -7 | 14µM* | -11% | -2
CS(=O)(=O)c1ccc2nc(NC(=O)C3=NN(c4ccccc4)C(=O)CC3)sc2c1 | ? | 9% | -4 | 6% | 13% | -11
O=C(Nc1nc2n(n1)C(c1ccc(Cl)cc1)CC(c1ccc(Cl)cc1)N2)c1ccco1 (configuration not stated) | 10µM* | -8% | -1 | -15% | ? | -5
O=C(NCCCc1ccc(F)cc1)C1CCC(=O)N(CCCN2CCCC2=O)C1 (configuration not stated) | 25% | 5% | -4 | 12% | 64% | -2
CCCCCNC(=O)CCc1ccccc1 | 12% | -2% | 13* | 1% | 20% | 14
CCOc1cc(CNC2CCCC2)cc(Cl)c1OCc1ccccc1 | 13µM* | 0% | -3 | 13µM* | ? | -17
COc1cc(OC)cc(Oc2ccc(S(=O)(=O)N3CCCCC3)cc2[N+](=O)[O-])c1 | 8.3µM* | -3% | -5 | ? | ? | 2
O=C(Cc1noc2ccccc12)Nc1ccc(Cl)cc1 | 40% | 2% | 35* | 9% | 35% | 22
Nc1c(-c2cccs2)cnn1-c1nc(-c2ccc(F)cc2)cs1 | 20% | 33% | 17* | -2% | 56% | 44*
Cc1ccnc(NC(=O)COc2ccc(Cl)cc2)n1 | 67% | 1% | 25* | 12% | 42% | 41
CCOC(=O)C1(S(=O)(=O)c2ccccc2)CCN(Cc2ccc(Cl)cc2)CC1 | ? | -5% | -4 | -14% | 7.4µM* | -10
CCCS(=O)(=O)NC(=O)C1(C)CCN(C(=O)c2ccccc2C(F)(F)F)C1 (configuration not stated) | · | -1% | · | · | · | ·
NS(=O)(=O)c1ccc(CNC(=O)/C=C/c2cccc([N+](=O)[O-])c2)cc1 | 25% | 0% | -1 | -2% | 0% | -38
COc1cc(/C=C(\NC(=O)c2ccccc2)C(=O)N2CC3CC(C2)c2cccc(=O)n2C3)cc(OC)c1OC (configuration not stated) | -22% | 4% | 1 | 12% | -9% | -13
COc1oc(=O)c2cc(N)ccc2c1Cl | · | · | 62* | · | · | 71*
Cc1ccccc1N=C(N)Nc1ccccc1C | ? | -1% | · | 7% | 10µM* | ·
SMILES | Pf growth 48h | AMA1-RON2 inh | Cycloheximide cs | HCV inh | Pf growth 96h | Shiga toxin inh
Cc1cc(C(F)(F)F)c(C#N)c(SCC(=O)Nc2nc3ccccc3s2)n1 | 227% | -3% | 112* | ? | 332% | 163*
O=C(NCc1nc2ccccc2[nH]1)C1=C[C@@H](C2CCCCC2)C[C@@H](OCc2ccc(CO)cc2)O1 | ? | 19% | 11 | ? | ? | 46*
O=C(O)c1cccc(N/N=C/c2cn(-c3ccccc3)nc2-c2cccs2)c1 | 204% | 15% | 52* | -3% | 66% | 150*
COc1ccc(CNc2ccc3c(c2)ncn3C)cc1OC | 1% | 18% | -1 | -4% | 14% | -6
COc1cccc(OC)c1OCCCOc1cccc2cccnc12 | ? | -3% | 21* | -6% | ? | 127*
COC(=O)C1=C(N)Oc2cc(N(C)C)ccc2C1c1ccccc1OC (configuration not stated) | ? | -7% | -3 | 6.3µM* | 25% | 4
CN(C(=O)C1CCCO1)C1CCS(=O)(=O)C1 (configuration not stated) | 25% | -3% | · | 19% | 1% | ·
CCCC/C=C/C(NC(=O)c1ccc(-c2ccccc2)cc1)c1ccccc1 (configuration not stated) | · | -1% | · | 11% | · | ·
CCN(CC)CCN(Cc1cc2cc(C)ccc2[nH]c1=O)C(=O)Nc1ccccc1OC | ? | 18% | -3 | 15% | · | -3
CCN(CC)/[N+]([O-])=N/Oc1cc(O/N=[N+](\[O-])N(C)C)c([N+](=O)[O-])cc1[N+](=O)[O-] | · | · | 1 | · | · | -6
C/C(N)=C(/C#N)C(=O)CSc1nnc(Nc2ccccc2)s1 | 63% | 3% | 42* | -27% | 7% | 139*
CC1(C(=O)Nc2cccc(Oc3ccccc3)c2)CCN1Cc1cccc2c1OCO2 (configuration not stated) | · | -10% | · | · | · | ·
CC(CCc1ccccc1)NCc1cccc2ccccc12 (configuration not stated) | ? | -24% | 0 | ? | ? | -3
CC(O)CN(C)CC/C=C1/c2ccccc2CSc2ccccc21 (configuration not stated) | ? | 1% | -4 | ? | ? | -27
O=C(N/N=C\c1ccc(F)cc1)c1csnn1 | 50% | -2% | 44* | 5% | 67% | 106*
COc1ccc(C2CC(c3ccccc3Br)=NN2c2ccc(S(N)(=O)=O)cc2)cc1 (configuration not stated) | · | 20% | · | 11µM* | · | ·
CCCn1c2ccc(C)cc2c2nnc(SCCN3CCCCC3)nc21 | ? | 9% | -5 | 8.9µM* | 9.3µM* | -11
